High-throughput results as filed in PubChem BioAssay.
This is a sample that favours compounds with a hit; in the whole collection about 3.2% have one here.
LASV entry inh: inhibitors of Lassa virus binding or cell entry; Potency, µM (top dose mostly 37.9 µM), for the others: top-dose activity change, negative = inhibition, hits mostly inhibitors; Lassa virus pseudotype entry inhibition, cell reporter; actives 1.2% (n = 300,000); calls by dose curve; tested in HEK293 cells; also: nearly all actives have a fitted effect of over 50% in size
Vaccinia Venus: inhibitors of vaccinia virus (Venus reporter); Vaccinia virus Venus reporter expression, fluorescence; actives 0.46% (n = 330,000); Potency, µM (doses to about 36.5 µM), for inactives: at the highest dose activity change, negative = inhibition, usual class: inhibitors; calls by dose curve; tested in A549 cells; also: nearly all actives have a fitted effect of over 30% in size
FMDV antiviral: antivirals against foot and mouth disease virus; FMDV antiviral cell-based qHTS; actives 1.2% (n = 410,000); Potency, µM (doses to about 57.9 µM), without a hit: at the highest dose activity change, negative = inhibition, actives largely listed as inhibitors; calls by dose curve; tested in HEK293T cells; also: read-out not given here; nearly all actives have a fitted effect of over 45% in size
VACV mCherry inh: vaccinia inhibition (mCherry reporter) | Vaccinia virus mCherry reporter infection, fluorescence | Potency, µM (titrated, usually from 36.5 µM), without a hit: top-dose activity change, negative = inhibition, usual class: inhibitors | actives 0.63% (n = 310,000) | AID 720579; calls by dose curve; tested in A549 cells; also: nearly all actives have a fitted effect of over 35% in size
MARV entry inh: blocks Marburg virus binding to or entry into cells. Marburg virus pseudotyped entry inhibition, cell reporter. Potency, µM (series often up to 37.8 µM), without a hit: top-dose activity change, negative = inhibition, hits mostly inhibitors. actives 1.8% (n = 300,000); calls by dose curve; tested in HEK293 cells
* = called active by the depositor; [ ] = dose if it differs, or a comment. % is scaled to controls: 0 for no effect and ±100 for the full control effect; potency is read from the fitted curve at half-maximal effect.

For O=C(Nc1nc(-c2cccs2)cs1)c1cccc(S(=O)(=O)N2CCCCCC2)c1 the results were LASV entry inh -16%, Vaccinia Venus inconclusive, FMDV antiviral 3%, VACV mCherry inh inconclusive and MARV entry inh inconclusive.
`Cc1ccc(Cl)cc1N1CCN(C(=O)c2cc(S(=O)(=O)N3CCCC3)c[nH]2)CC1` gave LASV entry inh 3%[46.1 µM], Vaccinia Venus -15%, FMDV antiviral -6% and VACV mCherry inh -26%.
For CC(C)CCNC(=O)C(C)N(Cc1ccc(F)cc1)C(=O)c1ccc(CN2CCOCC2)o1 (stereo not given) the results were LASV entry inh 24%, Vaccinia Venus -6%, FMDV antiviral -6%, VACV mCherry inh 6% and MARV entry inh -18%[46.1 µM].
For CN[C@H]1C[C@H]2c3[nH]c4ccc(-c5ccc(OC)cc5)cc4c3CCN2C(=O)[C@H]1[C@H](C)O the results were Vaccinia Venus 13µM*, FMDV antiviral inconclusive and VACV mCherry inh inconclusive.
O=[N+]([O-])c1ccccc1/C=C/c1ccnc2ccccc12 was read as Vaccinia Venus -23% and VACV mCherry inh -4%.
Screening CC(=O)Nc1ccc(-c2ccnc3c2CC(C)(C(=O)NCc2ccco2)O3)cc1 (stereo not given) returned Vaccinia Venus inconclusive, FMDV antiviral -4% and VACV mCherry inh -2%.
O=C1COc2ccc(C(=O)COC(=O)c3ccc(Cl)cc3[N+](=O)[O-])cc2N1 was read as LASV entry inh 30%, Vaccinia Venus -4%, FMDV antiviral inconclusive, VACV mCherry inh -15% and MARV entry inh -13%.
For CCOc1ccc(CN2CCCC(C(=O)c3ccccc3OC)C2)cc1 (stereo not given) the results were LASV entry inh inconclusive, Vaccinia Venus -17%, FMDV antiviral -4%, VACV mCherry inh inconclusive and MARV entry inh 8.9µM*.
`COC(=O)c1cccc(Nc2ncnc3ccc(C)cc23)c1` gave LASV entry inh 14%, Vaccinia Venus -17%, VACV mCherry inh -24% and MARV entry inh inconclusive.
O=C1c2cccc3c(O)ccc(c23)C(=O)N1c1ccc(Cl)cc1 was read as LASV entry inh inconclusive, Vaccinia Venus 399%, FMDV antiviral 13µM*, VACV mCherry inh -20% and MARV entry inh 16%[46.1 µM].
For Cc1cc([N+](=O)[O-])nn1Cc1ccc(C(=O)N/N=C/c2ccc(O)cc2O)cc1 the results were LASV entry inh 3.5µM*, Vaccinia Venus inconclusive, FMDV antiviral -17%, VACV mCherry inh inconclusive and MARV entry inh 7.3µM*.
N[C@@H](Cc1ccccc1)c1nnc(SCc2ccccc2F)o1 was read as LASV entry inh 8%, Vaccinia Venus inconclusive, FMDV antiviral 0%, VACV mCherry inh 11µM* and MARV entry inh 5%.
`OCCCNc1c2ccccc2nc2ccccc12` gave LASV entry inh inconclusive, Vaccinia Venus 10µM*, FMDV antiviral -10%, VACV mCherry inh 11µM* and MARV entry inh 7.1µM*.
`O=C(Cn1ncc(Cl)c(Cl)c1=O)N1CCN(S(=O)(=O)c2ccc3ccccc3c2)CC1` gave LASV entry inh inconclusive, Vaccinia Venus inconclusive, FMDV antiviral 28µM*, VACV mCherry inh inconclusive and MARV entry inh 1.8µM*.
For O=C(NN=Cc1ccccc1O)c1cccc([N+](=O)[O-])c1 the results were LASV entry inh inconclusive, Vaccinia Venus inconclusive, FMDV antiviral 20%, VACV mCherry inh 1.1µM* and MARV entry inh 10µM*.
Screening C=C1CCC[C@]2(C)C[C@H]3OC(=O)C(CNCCN(CC)CC)[C@H]3CC12 (stereo not given in full) returned LASV entry inh inconclusive, Vaccinia Venus 3.2µM*, FMDV antiviral -14%, VACV mCherry inh 4µM* and MARV entry inh inconclusive.
`Cc1cc(OCC(=O)Nc2nnc(C3CC3)s2)ccc1C(C)C` gave FMDV antiviral -20%.
For COc1cc2c(cc1OC)[C@@H]1O[C@](c3ccsc3)(C2)OC2=C1C(=O)CC(C)(C)C2 the results were MARV entry inh -12%[14.2 µM].
`c1ccc(CC2CCN(C3=Nc4cccc5cccc3c45)CC2)cc1` gave LASV entry inh -10%, Vaccinia Venus -28%, FMDV antiviral inconclusive, VACV mCherry inh -13% and MARV entry inh 16µM*.
O=C(N/N=C/c1ccc([N+](=O)[O-])s1)c1ccccc1Br was read as LASV entry inh inconclusive, Vaccinia Venus 11µM*, VACV mCherry inh inconclusive and MARV entry inh inconclusive.
